The structures appear in SMILES notation. Screen size: about 190,000 compounds; about 930 (0.49%) were called active. The list shows a part of the results. Entries with a potency or affinity are not part of this list. Values without a mark were called inactive.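 How the source made its calls: active means z-score of insulin promoter reporter brightness in nuclei below -3 at 5 µM, with at least 500 cells counted; inconclusive means wells with under 500 cells, flagged as toxic or sparse; inactive means the rest.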

A short description of this test: decrease of insulin promoter-GFP reporter – imaging, high-content screening, mouse beta cells (AID 1628). Conditions: MIN6 insulin promoter GFP reporter, at 5 µM, stronger effect = lower value.
On to `CCCCCCc1cc2cc(C(=O)Nc3ccc(OC)cc3)c(=O)oc2cc1O`, for which the z-score was -4.12 (active). Take `CCNc1nc(N2CCCC2)nc(N2CCCC2)n1`: the z-score was -3.04 (active).

Regarding `CCOc1cc([N+](=O)[O-])cc2c1C(=O)Nc1ccccc1O2`, the z-score was 5.94. On to `O=C(NC1C=CS(=O)(=O)C1)c1sc2ccccc2c1Cl` (centres undefined), for which the z-score was 3.86. For the compound `Cc1ccc(NS(=O)(=O)c2cc(C(=O)O)ccc2Cl)c(C)c1`, the z-score is 1.63. With `CSc1nc(-c2ccco2)nn1C(=O)c1ccco1`, the z-score was -6.58 (active).

With `Cc1nc(Cl)c2c(n1)NC1=C(O2)C(=O)CCC1`, the z-score was -4.1 (active). Turning to `CC(C)(C)NS(=O)(=O)c1ccc(CCC(=O)NCc2ccc3c(c2)OCO3)cc1`, the z-score is 0.89. Under `Oc1ccc(/C=N/Nc2ccnc3cc(Cl)ccc23)c(O)c1` stands 5.11; under `CCOC(=O)c1c(NC(=O)c2nn(CC)cc2Br)c(C#N)cn1-c1ccccc1`, -3.62 (active). Consider `COC(=O)c1ccc(C(=O)Nc2cc(Cl)ccc2Cl)cc1NC(=O)c1ccc(N(C)C)cc1`, for which the z-score is -4.37 (active). Take `CCOC(=O)Cn1c(=O)c(-c2cc(Br)ccc2N)nc2ccccc21`: the z-score was 6.82.

As to `Cc1nnsc1C(=O)N/N=C/c1ccc2ccccc2c1O`, the z-score was -4.07 (active). Consider `Cc1oc2ncnc(N)c2c1C`, for which the z-score is 0.96. On to `COCCN(CCOC)Cc1c(C)[nH]c2c(C)c(C)ccc2c1=O`, for which the z-score is 0.72. Regarding `CCOC(=O)c1c(NC(=O)c2ccccc2)sc2c1CCc1ccccc1-2`, the z-score is -5.18 (active). In the case of `CNC(=S)NNC(=O)c1oc2nc(-c3ccccc3)cc(-c3ccco3)c2c1N`, the z-score is 3.41. Turning to `CC(Sc1ccccc1)C(=O)NN=C1CCCCCC1` (centres undefined), the z-score is 8.07. Consider `CC(CNCC1CCCO1)COc1cccc2ccccc12` (centres undefined), for which the z-score is -4.31 (active). For the compound `COc1ccc2nc(N/C(N)=N/C(=S)Nc3ccccc3)nc(C)c2c1`, the z-score was 2.22. To `CO/N=C/c1ccc(N2CCN(C(=O)c3ccc(F)cc3)CC2)c([N+](=O)[O-])c1` belongs -5.66 (active).

With `CCN(CC)S(=O)(=O)c1ccc2[nH]cc(C(=O)NCCC3=CCCCC3)c(=O)c2c1`, the z-score is -6.41 (active).

As to `CCc1ccc(CN(C)C(=O)CCc2nnc(-c3ccc(-c4ccccc4)cc3)o2)nc1`, the z-score was -3.31 (active). With `CCOc1cc2[nH]c(=S)n(CCCN(CC)CC)c(=O)c2cc1OCC`, the z-score was 0.51. For the compound `COc1ccc(NC(=O)CCN2CCCC(C)C2)cc1` (centres undefined), the z-score is 1. As for `COCC(C)n1c(SCC(=O)NC(=O)Nc2ccc3c(c2)OCCO3)nc2ccccc2c1=O` (centres undefined), the z-score is -4.52 (active). `COCc1cc(C)nc(Nc2ccccc2C)c1C#N`: the z-score was 3.32. `CCC(=O)Oc1ccc(C(=O)Nc2c[nH]c(=O)[nH]c2=O)cc1`: the z-score is -5 (active).

Consider `CCN(CC)c1ccc(NC(=O)C2CC3CCC2C3)cc1` (centres undefined), for which the z-score was -2.14.

Take `Cc1nonc1NC(=O)CSc1nc2c(C)cccc2cc1C#N`: the z-score is 12.5. In the case of `CCCSc1nc2sc3c(c2c(=O)[nH]1)CCN(Cc1ccccc1)C3`, the z-score was 7.3.

Regarding `CC(C)COC(=O)c1nnsc1NC(=O)Nc1ccccc1`, the z-score was -3.85 (active). On to `Cc1sc(-n2c(C)cc(/C=N/n3cnnc3)c2C)c(C#N)c1C`, for which the z-score was -4.46 (active). With `Cc1nc2c(c(=O)n1Cc1ccccc1Cl)c1nc3ccccc3nc1n2Cc1ccco1`, the z-score was -5.21 (active).

Regarding `CCN(CC)c1ccc2cc(C(=O)Nc3ccccn3)c(=O)oc2c1`, the z-score is 6.12.

As for `NS(=O)(=O)c1ccc(NC=C2C(=O)OC3(CCCCC3)OC2=O)cc1`, the z-score is 3.78. Under `CN(C)CCOCCOc1ccccc1-c1ccccc1` stands 4.97; under `Clc1ccccc1CN(Cc1ccccc1)C(c1cccs1)c1nnnn1C1CCCC1` (centres undefined), -6.23 (active); under `O=C(/C=C/c1ccccc1)NCC(=O)N/N=C/c1ccccc1[N+](=O)[O-]`, 3.03. For the compound `O=C1c2cccc3c(N4CCCCC4)ccc(c23)C(=O)N1c1ccccc1O`, the z-score is 4.51. Take `Cc1nn(C)cc1N1C(=O)c2cccc3c(N)ccc(c23)C1=O`: the z-score was 5.94. Under `COc1ccc2c(c1)oc(=O)c1ccccc12` stands -0.04. As to `Cc1cccc(NC(=O)Cn2cc([N+](=O)[O-])cn2)n1`, the z-score is 2.86. Consider `C#CCn1c(=NC(=O)c2sc3ccccc3c2Cl)sc2cc(S(N)(=O)=O)ccc21`, for which the z-score was -3.78 (active). To `Cc1cccc(N=Cc2[nH]c3ccc(Br)c(Cl)c3c2O)c1` belongs 16.6; to `CCN(CC)CCn1c(=S)[nH]c2ccc(Cl)cc2c1=O`, 3.97. To `OC(COc1ccc2c(c1)CCC2)Cn1cnc2ccccc21` (centres undefined) belongs -4.14 (active). Under `Cc1ccc(S(=O)(=O)/N=c2\ccc(Cl)cn2C(F)F)cc1` stands 2.64; under `Cc1nc2[nH]c(=O)c3c(n2n1)NC1=C(C(=O)CC(C)(C)C1)C3c1ccccc1` (centres undefined), -4.42 (active). Regarding `CN(C)c1ccc(/C=N/NC(=O)CN(c2ccccc2Cl)S(C)(=O)=O)cc1Br`, the z-score was 3.57.

Regarding `CC(=O)C1=C(C)NC(SCC(=O)c2ccc(Cl)c(Cl)c2)=C(C#N)C1c1ccco1` (centres undefined), the z-score was 3.16. As for `CCOc1ccc(NC(=O)C2CCC(C)(C(=O)O)C2(C)C)cc1` (centres undefined), the z-score was 3.64.

For the compound `Cc1ccc(NC(=O)N(Cc2ccc3c(c2)OCO3)Cc2cc3cc4c(cc3[nH]c2=O)OCCO4)cc1`, the z-score was -5.39 (active). Under `Cc1ccc(S(=O)(=O)NC(N)=NCCc2ccc(Cl)cc2)cc1` stands -4.29 (active). To `N#CCc1nc(CSc2nc3ccccc3s2)cs1` belongs 4.03; to `CCCNC(=O)Cn1c(=O)/c(=C\c2ccc(-c3ccc([N+](=O)[O-])cc3)o2)s/c1=C\C(=O)C(C)(C)C`, 18.3.

In the case of `COc1ccc(C(c2nnnn2Cc2ccccc2)N2CCN(c3nc4ccccc4s3)CC2)cc1` (centres undefined), the z-score was -5.01 (active).

Turning to `CCN(CC)c1ccc(C(=O)N/N=C/c2ccc(N3CCOCC3)cc2)cc1`, the z-score was 3.38. Under `Cc1cccc(Oc2nccc(C(F)(F)F)c2C(=O)Nc2ccc(F)cc2F)c1` stands 3.57. For `C=CCNC(=O)c1c2c(nc3ccccc13)-c1ccccc1CC2`, the z-score is 4.54.

For the compound `CC(=O)Nc1nc(-c2ccc(Br)s2)cs1`, the z-score was 5.02.

Regarding `C/C(=N/O)c1ccccn1`, the z-score is 0.09. As to `O=C(COC(=O)c1ccco1)Nc1ccc2c(c1)OCCO2`, the z-score was 0.45. Under `COC(=O)c1ccccc1NC(=S)N1CCC(N2CCCCC2)CC1` stands 1.65; under `N#Cc1ccsc1NC(=O)COC(=O)c1ccc2ccccc2c1`, -6.27 (active); under `CCOC(=O)c1ccc(NC(=O)C2CC2)cc1`, -4.4 (active). For the compound `COC(=O)CSc1nc2ccccn2c(=O)c1C=O`, the z-score is 4.58.

Regarding `O=c1c2ccccc2c(C=Nc2ccccc2O)c(O)n1-c1nccs1`, the z-score was 4.35. Consider `CCN1/C(=C/c2ccc3cc(C)ccc3[n+]2CC)Sc2ccccc21`, for which the z-score was 16.5. Consider `Cn1c(SCC(=O)NNC(=O)Cc2ccccc2)nnc1-c1ccc(Cl)cc1`, for which the z-score is -3.49 (active). For `COc1ccc2nc(NC(=O)c3cccc(OCc4c(C)noc4C)c3)sc2c1`, the z-score is -3.94 (active). `COc1cc(OC)cc(C(=O)N2CCC(N3CCCCCC3)CC2)c1`: the z-score was 1.84. To `O=C(CCn1cccc1)Nc1ccc(OC(F)(F)F)cc1` belongs 2.14; to `O=C1CN(C(=O)COc2ncnc3ccccc23)c2ccccc2N1`, 4.05; to `COc1ccccc1CC(=O)NC1CC(C)(C)NC(C)(C)C1`, 3.65. Consider `Cc1ccc(C)c(Cn2c(C)nc3c(sc(=S)n3-c3ccccc3)c2=O)c1`, for which the z-score was 2.17. As to `COc1ccccc1NC(=O)/C=C1\SCC(=O)N1C`, the z-score was 4.67. On to `NC(=S)N/N=C/c1cccc(O)c1O`, for which the z-score was -5.73 (active).

For `O=C(N/N=C/c1cn(-c2ccccc2)nc1-c1ccccc1)c1ccco1`, the z-score is -4.01 (active). Turning to `O=S(=O)(c1ccc(Br)cc1)N1CCN(c2cc(-c3ccccc3)nc3ncnn23)CC1`, the z-score is -6.61 (active). With `Nn1c(=O)[nH]c2ccccc2c1=O`, the z-score was -0.08. Turning to `Cc1ccc(N=C2NC(=O)/C(=C/c3cn(C)c4ccccc34)S2)cc1C`, the z-score was 3.02. For the compound `O=c1cc(O)c2c(=O)n(-c3ccccc3)c3c(c2o1)CCCCCC3`, the z-score is -4.17 (active).

On to `COc1ccc(OCC(=O)Nc2ccc(S(=O)(=O)Nc3cc(C)nc(C)n3)cc2)cc1`, for which the z-score was 3.12.

In the case of `Cc1nc(NC(=O)COC(=O)CCS(=O)(=O)c2ccccc2Cl)c(Cl)cc1Cl`, the z-score was 4.24. Consider `Cc1ccc(C(C#N)c2ccc(C(=O)c3ccc(F)cc3)cc2)cc1` (centres undefined), for which the z-score is -4.77 (active). On to `O=c1c(Cl)c2oc3ccccc3nc-2c2ccccc12`, for which the z-score was 6.06.

For `CCc1ccc2[nH]c(=O)c(CN(Cc3nnnn3C3CCCC3)C3CCCCC3)cc2c1`, the z-score was -3.09 (active). Under `CCN(CC)CCCC(C)Nc1c2ccc(Cl)cc2nc2ccc(OC)cc12` (centres undefined) stands 12.4. For `O=C(NCC1CCCO1)C1CCN(S(=O)(=O)N2CCCC2)CC1` (centres undefined), the z-score was 3.58. As for `CS(=O)(=O)N(CCc1ccccc1)CC(=O)N1CCN(Cc2ccccc2)CC1`, the z-score is 0.33. Turning to `O=C(O)c1ccccc1NN=C1CCCCC1`, the z-score is -4.39 (active).

With `COc1ccc(S(=O)(=O)N(C)CC(=O)Nc2ccc3c(c2)OCO3)cc1OC`, the z-score is -5.9 (active). Consider `N=c1oc2c3c4c(cc2cc1C(=O)Nc1ccccc1)CCCN4CCC3`, for which the z-score is 18. With `Cc1cc(SCCOc2ccccc2)nc(N)n1`, the z-score was 3.13. As to `C=CCSc1nnc(NC(=O)c2cccc(S(=O)(=O)N3CCOCC3)c2)s1`, the z-score is 3.22. Consider `O=C(c1ccccn1)N1CCN(S(=O)(=O)c2ccc3ccccc3c2)CC1`, for which the z-score is 3.58. Regarding `Oc1ccc2ccccc2c1N=Nc1ccccn1`, the z-score is -8.6 (active).

With `CN1/C(=C\C=C(/C#N)C(=O)Nc2ccc(Cl)cc2)C(C)(C)c2ccccc21`, the z-score was 8.8.

The values are drawn from PubChem BioAssay AID1628 (Sanford-Burnham Center for Chemical Genomics, 2009).
